Molecules are shown by their SMILES. The source made the active and inactive calls.

Assay [1] in a line: small molecules captured by biotinylated probe aFSTL3 – biochemical, small-molecule microarray, fluorescence 635/667, stem cell growth factor project, primary screen (AID 1064).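 Further: measures binding of the biotinylated anti-FSTL3 antibody to printed compounds.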 Particulars: higher = more signal.
Assay [2] can be described thus: binders from COS7 lysate, DM2A8 probe, primary screen, torsin A project, cell lysate, small-molecule microarray, fluorescence 635/667 (AID 1065). Particulars: higher = more signal, COS7 lysate expressing mutant human TOR1A.
A short description of assay [3]: small molecules captured by biotinylated probe aFGF2 – biochemical, small-molecule microarray, fluorescence 635/667, stem cell growth factor project, primary screen (AID 1067).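 Further: measures binding of biotinylated aFGF2 protein to printed compounds on slides; z-score merges feature fluorescence and signal-to-noise across triplicate slides.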 Particulars: higher = more signal.
Assay [4] in a line: small molecules captured by biotinylated probe aFGF10 – biochemical, small-molecule microarray, fluorescence 635/667, stem cell growth factor project, primary screen (AID 1071).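 Further: score merges 667 nm spot intensity and signal to noise from triplicate slides.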 Particulars: higher = more signal.
Assay [5] has as its target Neurogenic locus notch homolog protein 2 (Homo sapiens) (UniProt Q04721). As to the kind of experiment: small molecules binding Notch2 protein – biochemical, small-molecule microarray, 635 nm fluorescence, stem cell growth factors, primary screen (AID 1073). Particulars: higher = more signal.
The target of assay [6] is Pro-neuregulin-1, membrane-bound isoform (Homo sapiens) (UniProt Q02297). The assay can be described thus: small molecules binding neuregulin-1 protein – biochemical, small-molecule microarray, fluorescence 635/667, psychiatric disease protein project, primary screen (AID 1075).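 Further: score combines 667 nm spot fluorescence with signal to noise.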 Particulars: NRG1 binding, 635 nm fluorescence, higher = more signal.
Assay [7] deals with Neuregulin-1 EGF-like domain. The assay can be described thus: small molecules binding NRG1 EGF domain – biochemical, small-molecule microarray, 635 nm fluorescence, primary screen (AID 1081).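 Further: binding of the protein to compounds printed on small-molecule microarray slides.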 Particulars: higher = more signal.
The nature of assay [8]: FRG1 expression reporter modulators in myotubes – cell-based, C2C12 myotubes, firefly/Renilla luciferase, luminescence, FRG1 inhibition for FSHD, primary screen (AID 1084). Particulars: FRG1 promoter luciferase, higher = more signal, called active from +8 up or from −8 down.
Assay [9] in a line: small molecules captured by biotinylated probe aFST – biochemical, small-molecule microarray, fluorescence 635/667, stem cell growth factor project, primary screen (AID 1086).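 Further: score merges 667 nm fluorescence with signal-to-noise of each printed compound spot.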 Particulars: higher = more signal.
A short description of assay [10]: binders of probe aHhip on microarray, primary screen, stem cell growth factor project, biochemical, small-molecule microarray, fluorescence 635/667 (AID 1087).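 Further: score merges spot fluorescence at 667nm with spot signal to noise ratio.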 Particulars: higher = more signal.
Assay [11] concerns PRMT1 (protein arginine N-methyltransferase 1). As to the kind of experiment: small molecules binding arginine methyltransferase PRMT1 – biochemical, small-molecule microarray, 635 nm fluorescence, primary screen (AID 1088).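 Further: binding of Prmt1 protein to compounds spotted on small-molecule microarray slides.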 Particulars: higher = more signal.
The nature of assay [12]: growth effects on S. cerevisiae YJM789 – YJM789 clinical isolate, OD600, 24 h, basal, primary screen (AID 1089).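 Further: growth of clinical yeast isolate S. cerevisiae YJM 789 seeded 1000 cells per well; test concentration not given here.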 Particulars: higher = more signal, called active from +8 up or from −8 down.
Assay [13] in a line: S. pombe growth modifiers, basal conditions – strain 972, OD600, 24 h, no modulator, primary screen (AID 1090).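 Further: basal condition with compound alone and no growth modifier present; test concentration not given here.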 Particulars: S. pombe 972 growth, higher = more signal, called active from +8 up or from −8 down.
Assay [14] can be described thus: budding yeast growth modifiers under rapamycin – strain BY4716, OD600, 96 h, primary screen (AID 1091). Further: test concentration not given here. Particulars: S. cerevisiae BY4716 + rapamycin, higher = more signal, called active from +8 up or from −8 down.
In assay [15] the target is Torsin-1A-interacting protein 2 (Homo sapiens) (UniProt Q8NFQ8). As to the kind of experiment: small molecules binding lysate-expressed LULL1 – cell lysate, human LULL1 lysate, 635/667 nm fluorescence, primary screen (AID 1092).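 Further: probe is lysate of COS7 cells overexpressing human LULL1; score merges per-feature 667 nm fluorescence with signal-to-noise.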 Particulars: small-molecule microarray, hLULL1 lysate binding, 635 nm fluorescence; higher = more signal.
A short description of assay [16]: optical density change of DRC41 E. coli – strain DRC41, OD650, 24 h, E. coli filamentation project, primary screen (AID 1093).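 Further: MC1000 strain lacking acrAB efflux and sulA so SOS filamentation is blocked; test concentration not given here.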 Particulars: E. coli DRC41 growth, higher = more signal, called active from +8 up or from −8 down.
Assay [17] in a line: probe aLefty2 binding to arrayed compounds – biochemical, biotinylated probe, 635/667 nm fluorescence, primary screen (AID 1094).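 Further: score merges spot fluorescence near 667 nm with spot signal-to-noise ratio.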 Particulars: small-molecule microarray, higher = more signal.
The subject of assay [18] is Noggin (protein binding on small-molecule microarray). The assay can be described thus: small molecules binding Noggin protein – biochemical, 635/667 nm fluorescence, primary screen (AID 1095).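 Further: score merges 667 nm feature fluorescence with signal to noise over triplicate slides.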 Particulars: 635 nm fluorescence, higher = more signal.
Assay [19] addresses Neurogenic locus notch homolog protein 3 (Homo sapiens) (UniProt Q9UM47). As to the kind of experiment: small molecules binding NOTCH3 protein – biochemical, 635/667 nm fluorescence, primary screen (AID 1096). Particulars: small-molecule microarray, 635 nm fluorescence, higher = more signal.
Assay [20] can be described thus: probe aEGFR binding to arrayed compounds – biochemical, biotinylated probe, 635/667 nm fluorescence, primary screen (AID 1097).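 Further: probe is a biotinylated anti-EGFR antibody binding compounds printed on slides; score combines fluorescence near 667 nm and signal to noise of each spot.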 Particulars: small-molecule microarray, higher = more signal.

Sequence of Pro-neuregulin-1, membrane-bound isoform (Homo sapiens) (Q02297 whole entry, looked up, the tested form may be a part, canonical isoform): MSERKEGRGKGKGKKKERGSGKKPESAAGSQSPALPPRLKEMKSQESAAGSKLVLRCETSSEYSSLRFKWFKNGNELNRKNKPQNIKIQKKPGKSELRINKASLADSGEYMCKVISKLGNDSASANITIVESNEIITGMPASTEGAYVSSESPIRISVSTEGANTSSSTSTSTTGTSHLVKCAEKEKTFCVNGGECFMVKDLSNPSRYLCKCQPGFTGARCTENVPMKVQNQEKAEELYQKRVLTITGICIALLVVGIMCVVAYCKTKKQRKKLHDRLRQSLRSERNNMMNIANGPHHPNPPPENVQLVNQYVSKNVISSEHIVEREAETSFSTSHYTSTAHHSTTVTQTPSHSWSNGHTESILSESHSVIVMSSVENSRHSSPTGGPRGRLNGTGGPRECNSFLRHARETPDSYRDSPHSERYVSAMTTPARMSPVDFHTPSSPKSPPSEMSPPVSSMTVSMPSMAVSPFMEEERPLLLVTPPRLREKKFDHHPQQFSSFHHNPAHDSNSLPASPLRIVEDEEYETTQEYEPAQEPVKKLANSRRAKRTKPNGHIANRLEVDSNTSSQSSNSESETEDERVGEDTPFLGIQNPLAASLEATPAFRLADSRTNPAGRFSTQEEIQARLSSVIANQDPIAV
Sequence of Neurogenic locus notch homolog protein 2 (Homo sapiens) (Q04721 whole entry, looked up, canonical isoform): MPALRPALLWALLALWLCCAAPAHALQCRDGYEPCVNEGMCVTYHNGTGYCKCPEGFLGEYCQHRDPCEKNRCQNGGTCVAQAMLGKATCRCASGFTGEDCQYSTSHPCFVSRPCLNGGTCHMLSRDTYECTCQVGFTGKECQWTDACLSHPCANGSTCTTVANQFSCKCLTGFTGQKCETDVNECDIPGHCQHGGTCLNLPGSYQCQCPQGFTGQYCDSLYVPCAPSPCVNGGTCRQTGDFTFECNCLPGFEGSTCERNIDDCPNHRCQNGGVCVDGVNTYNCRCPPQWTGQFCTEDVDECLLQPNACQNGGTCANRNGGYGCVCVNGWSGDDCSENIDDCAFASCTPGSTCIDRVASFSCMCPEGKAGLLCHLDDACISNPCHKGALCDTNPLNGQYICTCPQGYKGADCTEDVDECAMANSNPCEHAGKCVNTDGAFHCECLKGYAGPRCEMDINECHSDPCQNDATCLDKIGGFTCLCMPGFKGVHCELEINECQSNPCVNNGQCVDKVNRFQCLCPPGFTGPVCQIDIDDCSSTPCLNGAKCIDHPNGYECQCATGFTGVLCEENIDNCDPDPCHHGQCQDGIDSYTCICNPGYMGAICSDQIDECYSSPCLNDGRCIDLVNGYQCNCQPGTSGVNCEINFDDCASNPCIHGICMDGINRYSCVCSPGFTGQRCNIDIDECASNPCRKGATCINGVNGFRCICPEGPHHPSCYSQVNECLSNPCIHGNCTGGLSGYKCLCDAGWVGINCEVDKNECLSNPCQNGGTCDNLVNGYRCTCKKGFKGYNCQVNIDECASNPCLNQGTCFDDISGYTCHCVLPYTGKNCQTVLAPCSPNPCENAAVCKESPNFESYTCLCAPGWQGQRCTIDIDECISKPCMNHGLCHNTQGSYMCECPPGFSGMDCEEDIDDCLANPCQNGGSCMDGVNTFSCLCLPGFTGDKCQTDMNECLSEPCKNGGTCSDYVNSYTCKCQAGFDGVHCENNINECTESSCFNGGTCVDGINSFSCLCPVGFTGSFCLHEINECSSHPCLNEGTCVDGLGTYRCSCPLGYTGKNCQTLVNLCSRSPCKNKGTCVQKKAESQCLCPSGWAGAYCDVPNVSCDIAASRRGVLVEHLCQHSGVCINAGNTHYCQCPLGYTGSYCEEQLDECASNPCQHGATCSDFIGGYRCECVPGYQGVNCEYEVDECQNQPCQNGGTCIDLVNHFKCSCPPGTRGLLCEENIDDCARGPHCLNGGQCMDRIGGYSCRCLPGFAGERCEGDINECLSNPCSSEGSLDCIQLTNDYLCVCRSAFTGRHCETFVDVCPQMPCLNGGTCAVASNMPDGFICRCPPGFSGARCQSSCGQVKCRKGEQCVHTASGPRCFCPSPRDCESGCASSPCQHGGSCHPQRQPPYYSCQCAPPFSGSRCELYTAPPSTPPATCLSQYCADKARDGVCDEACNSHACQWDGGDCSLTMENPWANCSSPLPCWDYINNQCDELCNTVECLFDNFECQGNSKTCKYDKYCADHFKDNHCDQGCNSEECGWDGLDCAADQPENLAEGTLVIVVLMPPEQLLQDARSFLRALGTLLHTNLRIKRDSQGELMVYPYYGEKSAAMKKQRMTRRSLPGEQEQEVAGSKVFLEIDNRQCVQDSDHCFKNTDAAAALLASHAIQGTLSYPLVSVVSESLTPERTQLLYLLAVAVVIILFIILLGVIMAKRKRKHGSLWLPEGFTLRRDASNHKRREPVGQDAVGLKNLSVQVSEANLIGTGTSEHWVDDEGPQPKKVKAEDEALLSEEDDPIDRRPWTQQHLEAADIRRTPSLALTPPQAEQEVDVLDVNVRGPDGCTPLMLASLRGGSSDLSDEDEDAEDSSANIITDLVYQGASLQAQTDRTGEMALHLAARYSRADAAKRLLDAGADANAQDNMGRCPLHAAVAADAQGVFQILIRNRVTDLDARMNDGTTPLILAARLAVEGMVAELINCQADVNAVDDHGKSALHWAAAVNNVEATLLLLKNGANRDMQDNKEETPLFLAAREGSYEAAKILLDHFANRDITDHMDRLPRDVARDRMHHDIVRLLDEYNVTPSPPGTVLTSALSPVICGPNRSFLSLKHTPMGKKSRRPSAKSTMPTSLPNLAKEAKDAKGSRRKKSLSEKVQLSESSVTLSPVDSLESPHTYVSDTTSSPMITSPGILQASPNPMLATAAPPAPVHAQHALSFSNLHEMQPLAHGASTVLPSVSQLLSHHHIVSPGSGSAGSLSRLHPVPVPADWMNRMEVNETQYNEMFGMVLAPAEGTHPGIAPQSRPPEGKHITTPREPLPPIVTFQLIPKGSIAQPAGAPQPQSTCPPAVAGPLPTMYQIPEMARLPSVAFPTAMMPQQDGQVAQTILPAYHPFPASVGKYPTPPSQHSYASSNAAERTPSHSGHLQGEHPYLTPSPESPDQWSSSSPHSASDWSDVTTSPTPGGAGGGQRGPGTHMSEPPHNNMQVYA
Sequence of Torsin-1A-interacting protein 2 (Homo sapiens) (Q8NFQ8 whole entry, looked up): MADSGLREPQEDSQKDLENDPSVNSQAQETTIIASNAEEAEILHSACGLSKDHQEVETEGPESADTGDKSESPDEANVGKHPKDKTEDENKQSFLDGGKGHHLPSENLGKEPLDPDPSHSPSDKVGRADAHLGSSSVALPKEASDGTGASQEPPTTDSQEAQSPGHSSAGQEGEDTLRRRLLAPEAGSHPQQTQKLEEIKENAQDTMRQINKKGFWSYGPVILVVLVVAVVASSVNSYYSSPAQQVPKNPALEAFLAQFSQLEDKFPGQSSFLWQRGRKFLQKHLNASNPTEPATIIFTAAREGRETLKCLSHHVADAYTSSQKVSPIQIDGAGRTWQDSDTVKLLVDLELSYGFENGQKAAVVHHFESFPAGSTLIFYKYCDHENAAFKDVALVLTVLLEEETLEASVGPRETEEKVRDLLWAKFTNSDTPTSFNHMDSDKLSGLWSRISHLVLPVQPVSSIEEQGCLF

For the molecule `CC(C)(C)N1CC=CC23O[C@@H]4C=CCCOC(=O)C4[C@H]2C(=O)N(CCCCCCO)[C@@H]3C1=O` (stereo not given in full), the composite z-score is -0.0477 in assay [1]; -1.39 in assay [2]; -0.0628 in assay [3]; 0.0493 in assay [4]; -0.615 in assay [5]; 1.36 in assay [6]. Besides, the composite z-score was 1.56 in assay [7]; -0.0273 in assay [9]; -0.236 in assay [10]; 0.647 in assay [11]; 3.16 in assay [15]; -0.171 in assay [17]. The composite z-score in [18] was -0.679; in assay [19], 0.123; in [20] it was -0.238. Moreover, the z-score in assay [8] is 0.908 (inactive); in [12], -0.0623 (inactive); in assay [13] it was -0.563 (inactive); in assay [14] it was 0.352 (inactive); in assay [16], -0.2 (inactive).

For the molecule `CC=CC(O)C1C=CC2C(=O)NC(=O)C2N1Nc1ccc(Cl)cc1Cl` (stereo not given), the composite z-score in assay [1] is 0.389; in assay [2], 0.453; in assay [3], -0.0074; in assay [4], 0.647; in [5] it was 0.662; in assay [6], 1.01. For the same molecule, the composite z-score in assay [7] was 0.669; in assay [9] it was 0.114; in assay [10], -0.0645; in assay [11] it was -0.193; in assay [15], 2.28; in assay [17] it was 0.0598. The composite z-score in assay [18] is -0.376; in [19] it was 0.0204; in assay [20], -0.148. Further, the z-score was 0.035 (inactive) in [8]; -6.04 (inactive) in assay [12]; -2 (inactive) in assay [13]; 0.624 (inactive) in assay [14]; -1.13 (inactive) in [16].

With `CC(C)N1C(=O)c2ccccc2[C@@H](C(=O)NCC(F)(F)F)[C@@H]1c1ccc(CO)cc1`, the composite z-score in assay [1] is 0.277; in assay [2] it was -1.16; in assay [3], -0.133; in assay [4], -0.0347; in assay [5], -1.07; in [6], 0.156. Further, the composite z-score in assay [7] is 1.21; in [9] it was -0.0934; in assay [10], -0.169; in assay [11] it was -0.57; in [15], 0.952; in assay [17] it was -0.117. For the same molecule, the composite z-score in assay [18] was 0.157; in [19], -0.59; in assay [20], -0.123. The z-score in assay [8] is 0.0294 (inactive); in assay [12], 0.125 (inactive); in assay [13], -0.637 (inactive); in assay [14], 0.0898 (inactive); in [16], -0.199 (inactive).

Take `C[N+](C)(C)CCCC[C@@H]1NC(=O)[C@H]2C[C@@H](C(=O)NCCCCCNC(=O)CS)[C@@H](c3cccc(OCCO)c3)N2C1=O`: the composite z-score in [1] was -0.121; in assay [2], 0.348; in [3], -0.102; in assay [4], 0.0107; in [5], -0.324; in [6], 1.5. Further, the composite z-score was 0.785 in [7]; 0.0685 in assay [9]; 0.0373 in assay [10]; -0.248 in assay [11]; 1.36 in [15]; -0.152 in [17]. For the same molecule, the composite z-score in assay [18] is 0.378; in assay [19] it was -0.36; in assay [20], -0.127. Moreover, the z-score in assay [8] is -0.474 (inactive); in assay [12], -0.802 (inactive); in assay [13] it was -0.693 (inactive); in assay [14], -0.451 (inactive); in assay [16], 0.469 (inactive).

As to `C=C(CCCC)/C(=C/C[C@H](OC(=O)c1ccncc1)c1ccccc1OCCO)c1cc(C(=O)OC)ccc1OC`, the composite z-score is -0.17 in [1]; 0.963 in [2]; -0.0591 in assay [3]; 0.845 in assay [4]; 0.101 in assay [5]; -0.217 in [6]. Also, the composite z-score in assay [7] is 0.787; in assay [9], 0.416; in assay [10] it was -0.0237; in [11], 1.34; in [15], 2.31; in [17] it was -0.0942. Besides, the values for the composite z-score in [18], in assay [19] and in assay [20] were 0.502, 0.647 and -0.15, respectively. Besides, the z-score was 0.908 (inactive) in assay [8]; 0.47 (inactive) in assay [12]; 0.333 (inactive) in [13]; 1.42 (inactive) in assay [14]; 0.588 (inactive) in [16].

The values above are taken from PubChem BioAssay.
